In all, about 68,000 compounds went through this assay and about 2,700 (4%) showed an effect of 50% or more. For the sample, strong results were picked, then their nearest neighbours and some compounds at random.
Tested on: Plasmodium berghei
Assay: Screen against P. berghei liver stage (PbLuc), transformed with Luciferase, at 2uM
Type: functional, HepG2
Conditions: tested at 2 uM

First: COc1ccc(C[C@H]2CN(C(=O)c3ccn(C)n3)CC[C@H]2OC)cc1
Second: COc1ccc(C[C@H]2CN(C(=O)c3cscn3)CC[C@@H]2OC)cc1
The INHIBITION of the first is higher: 15.57% for the first, -6.39% for the second.

Going from `CO[C@H]1CCN(C(=O)c2cc(C)on2)C[C@@H]1Cc1ccccc1` to `CO[C@@H]1CCN(C(=O)c2cc(C)on2)C[C@@H]1Cc1ccccc1`, the INHIBITION falls from 59.5% to 52.91%.

First: Cc1cc(C(=O)N2CC[C@@H](O)[C@@H]2Cc2ccccc2)no1
Second: COCCO[C@H]1CCN(C(=O)c2cc(C)on2)[C@H]1Cc1ccccc1
The INHIBITION of the first is lower: 19.42% for the first, 62.46% for the second.

Compared with `COc1ccc(C[C@H]2CN(C(=O)c3ccc(C)nc3)CC[C@@H]2OC)cc1`, `COc1ccc(C[C@H]2CN(C(=O)c3cnoc3)CC[C@@H]2OC)cc1` is lower in INHIBITION: 15.57% for the first, -36.05% for the second.

Going from `COc1ccc(C[C@H]2CN(C(=O)c3cc(C)no3)CC[C@H]2OC)cc1` to `Cc1ccc(CN2CCn3c(C(=O)N(C)C)cnc3C2)cc1`, the INHIBITION falls from 51.26% to 7.77%.

Going from `COCCN1C[C@H]2CCN(C(=O)c3cc(C)on3)CC[C@H]2S1(=O)=O` to `CCOc1ncccc1C(=O)N1CCCC(c2nccn2CCOC)C1` (stereo unspecified), the INHIBITION falls from 63.35% to -32.59%.

First: Cc1cnn(CC2CN(Cc3nc(C4CC4)no3)CCO2)c1 (stereo unspecified)
Second: Cn1cc(N2C(=O)CC[C@@H]3[C@H]2CCN3Cc2nccs2)cn1
The INHIBITION of the first is higher: -18.67% for the first, -20.87% for the second.

First: c1cnc(NCc2cncc3c2CCN(Cc2ccsc2)C3)nc1
Second: CN(C)C(=O)c1cnc2n1CCN(Cc1ccsc1)C2
The INHIBITION of the first is lower: 46.11% for the first, 54.89% for the second.

Compared with `CSc1nc2ccsc2c(=O)n1CC(=O)N1CCCCC1C` (stereo unspecified), `COc1ccsc1C(=O)N1CCCC1c1c(C)nn(C)c1OC` (stereo unspecified) is higher in INHIBITION: -24.07% for the first, -11.31% for the second.

Going from `CC(C)NC(=O)N1CCC2(CC(=O)N(c3cccc(C#N)c3)C2)C1` (stereo unspecified) to `Cc1cccc(CN2C(=O)CCC23CCN(Cc2cccn2C)CC3)n1`, the INHIBITION rises from -8.23% to 17.39%.

Compared with `O=C(C1CCOCC1)N1C[C@H](OCc2cccnc2)[C@H]2COC[C@H]21`, `Cn1cc(N2C(=O)CC[C@@H]3[C@H]2CCN3CC2CCOCC2)cn1` is higher in INHIBITION: 26.19% for the first, 50.17% for the second.

Compared with `CN1CCc2cc(C(=O)N(C)C)c(NCC3CC3)nc2CC1`, `CN(C)C(=O)c1cnc2n1CCN(Cc1ccccc1)C2` is lower in INHIBITION: 23.97% for the first, -26.24% for the second.

Compared with `COCCNCc1cc2ccc(C)c(C)c2[nH]c1=O`, `Cc1ccc2c(c1)c(Sc1ccccc1)c(CC(=O)O)n2C` is lower in INHIBITION: -21.9% for the first, -36.84% for the second.

Compared with `CCC1CN(C(=O)c2csc3nc(-c4ccc(Cl)cc4)cn23)CCN1` (stereo unspecified), `CC(O)CN1CCN(C(=O)c2cnn(-c3ccccc3F)c2)CC1` (stereo unspecified) is lower in INHIBITION: 22.83% for the first, -7.05% for the second.

Compared with `COc1ccc(-c2ncc(-c3nccn3CCN(C)C)cn2)cc1`, `CCn1ccnc1CN1CCCC1c1c(C)nn(C)c1OC` (stereo unspecified) is lower in INHIBITION: 10.63% for the first, -69.19% for the second.

Going from `CC(C)c1nccn1C1CCCN(C(=O)CCc2cscn2)C1` (stereo unspecified) to `COc1c(C2CCCN2Cc2nccn2C)c(C)nn1C` (stereo unspecified), the INHIBITION rises from 21.39% to 56.47%.

First: Cn1cc(N2C(=O)CC[C@@H]3[C@H]2CCN3CCc2ccccc2)cn1
Second: CCOc1cncc(N2CCN(c3ccccc3O)CC2)n1
The INHIBITION of the first is lower: -18.2% for the first, 22.75% for the second.

First: CCCN1CCC(Cc2noc(-c3cc4cccnc4nc3C)n2)CC1
Second: CCc1nc(CN2CCCC2c2c(C)nn(C)c2OC)no1 (stereo unspecified)
The INHIBITION of the first is higher: 38.91% for the first, 23.94% for the second.

Compared with `CC(C(=O)NCc1ccc(N2CCNC(=O)C2)cc1)c1cccs1` (stereo unspecified), `CC(c1ccccn1)N(C)C(=O)NCCn1c(=O)oc2ccccc21` (stereo unspecified) is higher in INHIBITION: -25.44% for the first, 40.4% for the second.

Going from `CCOC(=O)NC(CNC(=O)c1cn(C)cn1)CC(C)C` (stereo unspecified) to `CCOC(=O)NC(CNC(=O)c1ccccn1)CC(C)C` (stereo unspecified), the INHIBITION falls from 60.9% to -15.54%.

Going from `CCOC(=O)NC(CNC(=O)c1ncccn1)CC(C)C` (stereo unspecified) to `CSCC(CCO)NC(=O)Nc1cccc(Br)c1C` (stereo unspecified), the INHIBITION falls from 2.41% to -29.43%.

Compared with `O=C(NCCN1CCOCC1)NCC(O)c1cccc(F)c1` (stereo unspecified), `CCOCC(O)CN1CCN(C(=O)c2cnc3n[nH]c(C)c3c2)CC1` (stereo unspecified) is higher in INHIBITION: -27.69% for the first, 21.89% for the second.

Going from `Cc1noc(CN(CCO)Cc2cc(Br)ccc2F)n1` to `O[C@@H]1C[C@@H](c2nc(Cc3ccccc3)no2)N(Cc2ccc(F)cc2)C1`, the INHIBITION rises from -18.92% to 30.63%.

Going from `COc1c(C2CCCN2Cc2nnc(C3CC3)n2C)c(C)nn1C` (stereo unspecified) to `COc1c(C2CCCN2Cc2noc(C)n2)c(C)nn1C` (stereo unspecified), the INHIBITION falls from 28.1% to 21.83%.

First: COc1c(C2CCCN2Cc2noc(C(C)C)n2)c(C)nn1C (stereo unspecified)
Second: CSc1c(CC(=O)O)n(C)c2ccccc12
The INHIBITION of the first is higher: 59.93% for the first, -18.52% for the second.

`Cn1c(CC(=O)O)c(Sc2ccccc2)c2ccccc21` was tested, and the INHIBITION was 52.89%.
